The text below walks through data of PubChem BioAssay AID493248 (Broad Institute, 2011).

Out of some 2,300 compounds screened, about 1,400 (61%) were called active. Roughly 7% stayed inconclusive and do not appear here. No rule for the calls is given here. So high a share suggests a set chosen from earlier hits. The list is a sample of the results. Potency and affinity values are given separately.

For this assay, the target named is FAD-linked sulfhydryl oxidase ALR (Homo sapiens) (UniProt P55789). The experiment in a line: ALR-catalysed DTT oxidation blockers – biochemical, H2O2 detection, luminescence, cherry-pick, dose response (AID 493248). The note with it: purified ALR, H2O2 HRP-luminol luminescence; at 10 µM (top of the series).
Chain of FAD-linked sulfhydryl oxidase ALR (Homo sapiens) (P55789 whole entry, looked up): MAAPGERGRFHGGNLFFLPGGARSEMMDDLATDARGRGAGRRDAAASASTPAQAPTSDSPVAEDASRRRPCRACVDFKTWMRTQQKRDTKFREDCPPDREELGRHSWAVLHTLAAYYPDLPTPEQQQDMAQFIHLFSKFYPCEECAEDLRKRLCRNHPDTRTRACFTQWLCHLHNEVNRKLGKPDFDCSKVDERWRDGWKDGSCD
As for `COc1ccc(-c2coc3cc(O)ccc3c2=O)cc1O`, the activity change, negative = inhibition is -45.2%.

For `COC(=O)c1c(-c2ccc(C)cc2)csc1N`, the activity change, negative = inhibition is -4.41%.

As to `Cc1cccc(C(=O)Nc2ccc(O)cc2)c1`, the activity change, negative = inhibition is -86.3%.

For the compound `Cc1oc(-c2ccccc2)cc1C(=O)Nc1cccc(C(=O)O)c1`, the activity change, negative = inhibition was -45.5%.

As for `COc1ccccc1C(=O)Nc1nc2nc(-c3ccccc3)cc(=O)n2[nH]1`, the activity change, negative = inhibition was -46.5%.

With `Cc1cc(C)nc(NS(=O)(=O)c2ccc(NC(=O)Cc3ccccc3F)cc2)n1`, the activity change, negative = inhibition is -98.5%.

In the case of `c1ccc(CCCN2CCN(c3ccccc3)CC2)cc1`, the activity change, negative = inhibition is -9.66%.

As to `COC(=O)c1ccc(NC(=O)CN2CCN(c3ccccc3)CC2)cc1`, the activity change, negative = inhibition is -30.3%.

For the compound `O=C(CCCC1=NS(=O)(=O)c2ccccc2N1)N1CCN(c2ccc(Cl)cc2)CC1`, the activity change, negative = inhibition was -50.1%.

As for `Cc1nc2nc(C)c(CCC(=O)N3CCN(c4ccccc4)CC3)c(C)n2n1`, the activity change, negative = inhibition is -54.1%.

As for `Cc1nn(-c2ccccc2)c2nc(-c3ccco3)cc(C(=O)O)c12`, the activity change, negative = inhibition is -53.4%.

As to `COC(=O)c1ccc(CSc2nc3ccc(Cl)cc3[nH]2)o1`, the activity change, negative = inhibition was -47.5%.

On to `COC(=O)c1ccc(CSc2ncnc3c2nnn3-c2ccc(F)cc2)o1`, for which the activity change, negative = inhibition was -6.9%.

In the case of `O=C1c2cc(O)c(O)cc2S(=O)(=O)C1c1ccccc1` (configuration not stated), the activity change, negative = inhibition is -13%.

In the case of `COc1ccc(-n2cnnc2SCc2cnc(-c3ccccc3)s2)cc1`, the activity change, negative = inhibition was -99.2%.

For `Cc1nc2ccc(NC(=O)c3ccco3)cc2nc1C`, the activity change, negative = inhibition was -98.9%.

Turning to `Oc1ccc(C2C[C@H]3CC[C@@H]2C3)cc1O` (some centres not stated), the activity change, negative = inhibition came to 0.253%.

Consider `O=C(O)CCCN1C(=O)/C(=C\C(Cl)=C\c2ccccc2)SC1=S`, for which the activity change, negative = inhibition was -28.9%.

As to `CN(C)c1ccc(N2CC(C)(C)C2=O)cc1`, the activity change, negative = inhibition is 9.24%.

Turning to `Cc1cccn2cc(-c3cccc(S(=O)(=O)N4CCCCC4)c3)nc12`, the activity change, negative = inhibition was -98.3%.

Consider `Cc1cc(C)c2ccc(N)nc2c1O`, for which the activity change, negative = inhibition was -14.6%.

As to `COc1cc(C)nc(Oc2ccc(/C=N/O)cc2)n1`, the activity change, negative = inhibition is -95.2%.

For the compound `CCN1CCN(C(=O)Nc2ccc(Cc3ccc(NC(=O)N4CCN(CC)CC4)cc3)cc2)CC1`, the activity change, negative = inhibition was -18.9%.

As for `COCc1nnc(NC(=O)c2ccc(S(=O)(=O)N3CCCc4ccccc43)cc2)o1`, the activity change, negative = inhibition is -34.2%.

Consider `CCCC(O)(c1ccc(OC)cc1)C(CN(C)C)c1ccccc1` (configuration not stated), for which the activity change, negative = inhibition came out at 4.55%.

In the case of `Nc1ccccc1Nc1c(F)c(F)nc(F)c1Cl`, the activity change, negative = inhibition is -37.7%.

For the compound `Cc1ccc[n+](-c2nc([O-])sc2/C=N/Nc2ccc([N+](=O)[O-])cc2)c1`, the activity change, negative = inhibition is -43.9%.

With `O=C(NCc1ccco1)C1CC(=O)N(c2ccc(O)cc2)C1` (configuration not stated), the activity change, negative = inhibition is -85.4%.

For the compound `O=C(CNC(=O)c1ccco1)Nc1ccc(N2CCCCCC2)cc1`, the activity change, negative = inhibition was -0.183%.

As to `O=C(CN1CCN(c2ccc(O)cc2)CC1)Nc1cc(S(=O)(=O)N2CCCC2)ccc1Cl`, the activity change, negative = inhibition is -40.9%.

With `COc1cc(/C=C/c2sc3ccccc3[n+]2CCCS(=O)(=O)[O-])ccc1O`, the activity change, negative = inhibition is -105%.

`Nc1nc(-c2ccc3c(c2)CCCC3)cs1`: the activity change, negative = inhibition was -97%.

In the case of `COc1ccc2c(c1)c1ncn(CCc3ccccc3)c(=O)c1n2C`, the activity change, negative = inhibition is -0.427%.

For `O=c1[nH]c(=S)[nH]c2sccc12`, the activity change, negative = inhibition is -34.4%.

`Cc1ccc(CNC(=O)c2ccc(CS(=O)Cc3ccccc3Cl)o2)cc1` (configuration not stated): the activity change, negative = inhibition was -1.87%.

`O=c1oc2c3c4c(cc2s1)CCCN4CCC3`: the activity change, negative = inhibition is -13.7%.

Turning to `Cc1ccc(N2CCN(S(=O)(=O)c3ccc4c(c3)NC(=O)C(C)C(=O)N4)CC2C)cc1` (configuration not stated), the activity change, negative = inhibition is -30.2%.

As to `CC(C)n1cc(C(=O)N2CCCC(N3CCN(c4cccc(Cl)c4)CC3)C2)cn1` (configuration not stated), the activity change, negative = inhibition is -43.2%.

As for `Cc1cccc(N2CCN(C(=O)Cn3sc4nc(C)cc(C)c4c3=O)CC2C)c1` (configuration not stated), the activity change, negative = inhibition was -57.4%.

For `O=c1oc2ccccc2cc1-c1ccc(O)cc1O`, the activity change, negative = inhibition was found to be 371%.

Consider `Cc1c(Cl)c(-c2n[nH]c(=S)n2CC(C)C)nn1C`, for which the activity change, negative = inhibition was -54.1%.

As to `Cn1cc(Cl)c(-c2n[nH]c(=S)n2-c2ccc(F)cc2)n1`, the activity change, negative = inhibition came out at 18.2%.

On to `CC(C)(C)c1ccc(C(=O)Oc2ccccc2CCC(=O)O)cc1`, for which the activity change, negative = inhibition is -56%.

For the compound `CC(C)(C)c1ccc(Oc2ccc(N)cn2)cc1`, the activity change, negative = inhibition was 49.2%.

On to `CN(C)c1ccc(C(=O)N2CCCC2)cc1`, for which the activity change, negative = inhibition was -10.3%.

Consider `CC1CCN(C(=S)c2ccc(O)cc2)CC1`, for which the activity change, negative = inhibition is -30%.

For `S=c1[nH]nc(-c2ccco2)n1/N=C/C=C/c1ccccc1`, the activity change, negative = inhibition was -45.1%.

For the compound `COc1ccc(-c2n[nH]c(=S)n2Cc2ccco2)cc1`, the activity change, negative = inhibition is -32.4%.

On to `C=CCn1c(-c2sccc2C)n[nH]c1=S`, for which the activity change, negative = inhibition was 0.591%.

For the compound `CC1CCCCC1n1c(-c2cccnc2)n[nH]c1=S` (configuration not stated), the activity change, negative = inhibition is -2.8%.

As to `N#Cc1ccccc1S(=O)(=O)N1CCN(C(=O)Cc2coc3cc(O)ccc23)CC1`, the activity change, negative = inhibition is -102%.

Take `CCN(C=NC1=NN(c2cccc(C(F)(F)F)c2)CC1)CC`: the activity change, negative = inhibition was determined as 4.04%.

Regarding `CCc1ccc(OC)c(-c2csc(N)n2)c1`, the activity change, negative = inhibition turned out to be 3.63%.

On to `COC(=O)c1[nH]c2cc(OC)ccc2c1N=CN(C)C`, for which the activity change, negative = inhibition was -64.5%.

In the case of `O=c1oc(-c2ccc(F)cc2)nc2ccsc12`, the activity change, negative = inhibition was -52.7%.

Turning to `O=C(Nc1ccccc1N1CCCCC1)c1cnccn1`, the activity change, negative = inhibition was -36.5%.

For `Cc1ccc(C(=O)C2CCN(CC(=O)Nc3ccc(N(C)C)cc3)CC2)cc1`, the activity change, negative = inhibition is -106%.

Regarding `C=CCn1c(-c2cc(OC)cc(OC)c2)n[nH]c1=S`, the activity change, negative = inhibition is -54.8%.

Turning to `C=CCn1c(-c2ccc(N)cc2)nc2ccccc21`, the activity change, negative = inhibition is -33.2%.

On to `Cc1nnc(N2CCN(Cc3ccccc3)CC2)[nH]c1=O`, for which the activity change, negative = inhibition is 42.6%.

In the case of `CCN(C(=O)CN1CCN(c2cccc(Cl)c2)CC1)c1c(N)n(Cc2ccccc2)c(=O)[nH]c1=O`, the activity change, negative = inhibition is -43.8%.

As for `CCn1c(=O)c2c3c(sc2n2c(=S)[nH]nc12)CCC3`, the activity change, negative = inhibition was -18.2%.

For `COc1cccc(/C=N/NC(=O)CNC(=O)c2ccncc2)c1O`, the activity change, negative = inhibition is -31.5%.

For the compound `COc1cc(/C=N\NC(=O)c2ccc(-c3ccccc3)cc2)cc(OC)c1O`, the activity change, negative = inhibition was -59.8%.

Regarding `COc1cc2c(ccc3cc(OC)c(OC)c(O)c32)cc1O`, the activity change, negative = inhibition was -112%.

For the compound `Cc1nc2ccc(-c3ccccc3)cc2o1`, the activity change, negative = inhibition was -7.02%.

In the case of `c1c2c(cc3sc(N4CCCCC4)nc13)OCO2`, the activity change, negative = inhibition is -5.07%.

On to `O=C(O)c1[nH]c2ccccc2c1NS(=O)(=O)Cc1ccccc1`, for which the activity change, negative = inhibition is -42.2%.

As for `C[C@H](NC(=O)c1cc2c(cn1)[nH]c1ccccc12)C(=O)O`, the activity change, negative = inhibition is -94.7%.

As to `CCCn1cnc2cc(NCc3cccc(OC)c3)ccc21`, the activity change, negative = inhibition came out at 395%.

As to `Cn1cnc2cc(NCc3ccccc3O)ccc21`, the activity change, negative = inhibition came out at 297%.

For `Oc1ccc(-c2n[nH]c(=S)n2Cc2ccco2)cc1`, the activity change, negative = inhibition is -29.1%.

For `COc1ccc(C(=O)N/N=C(\Cc2ncc[nH]2)c2ccccc2)cc1`, the activity change, negative = inhibition was -40%.

On to `Cc1[nH]nc(-c2ccc(O)cc2O)c1Oc1ccccc1`, for which the activity change, negative = inhibition is -84.3%.

Take `COc1ccc(S(=O)(=O)n2nc(OC(=O)c3ccco3)cc2N)cc1`: the activity change, negative = inhibition was -55.8%.

As to `O=C1NN(c2ccccc2)C(=O)/C1=C\c1ccccc1`, the activity change, negative = inhibition is -5.6%.

Regarding `N/C(=N\N=C\c1ccc(O)cc1)c1nonc1N`, the activity change, negative = inhibition was -84.5%.

For `Nc1cc(C(F)(F)F)ccc1C(=O)O`, the activity change, negative = inhibition turned out to be 8.42%.

Turning to `COc1ccccc1N1CC(C(=O)Nc2nnc(SCc3cccnc3)s2)CC1=O` (configuration not stated), the activity change, negative = inhibition was -17.9%.

Consider `Cc1ccc(-c2nc3cc(N)ccc3o2)c(C)c1`, for which the activity change, negative = inhibition was determined as 19.5%.

Turning to `COC(=O)c1ccc(-c2nc3cc(N)ccc3o2)cc1`, the activity change, negative = inhibition stood at 72.5%.

Consider `Nc1ccc2nc(-c3cccs3)[nH]c2c1`, for which the activity change, negative = inhibition was -80%.

Take `Cc1ccc(C)c(-c2nc3cc(N)ccc3o2)c1`: the activity change, negative = inhibition was -81.2%.

With `COc1ccc(-c2cc(C(F)F)n3ncc(C(=O)n4ccnc4C)c3n2)cc1`, the activity change, negative = inhibition was -48%.

As for `CCCN1CCC(=O)N([C@H](CSc2ccc(OC)cc2)CC(C)C)CC1`, the activity change, negative = inhibition was found to be 20.7%.

As to `O=C(O)CCn1c2c(c3ccccc31)CCCC2`, the activity change, negative = inhibition was 5.37%.

On to `Cc1ccc(Nc2nnns2)cc1C`, for which the activity change, negative = inhibition is -6.48%.

For the compound `Cc1ccc(NCCC(=O)c2cccs2)cc1C`, the activity change, negative = inhibition was -51.1%.

Regarding `CN(C)c1ccc(CN(C(=O)c2cc3ccccc3oc2=O)C2CCS(=O)(=O)C2)cc1` (configuration not stated), the activity change, negative = inhibition was -17.6%.

As to `COc1ccc(NC2CCCN(C(=O)c3ccc(C)nc3)C2)cc1` (configuration not stated), the activity change, negative = inhibition amounted to 289%.

As to `S=c1[nH]nc(-c2ccncc2)n1Cc1ccco1`, the activity change, negative = inhibition was -47.7%.

As to `Cc1cccc(C(=O)N2CCCC(N3CCN(c4ccc(F)cc4)CC3)C2)n1` (configuration not stated), the activity change, negative = inhibition is -66.1%.
